High-throughput results: PubChem, NMMLSC
MEKK2wt PB1 HTS – raises or lowers MEK5 binding to wildtype human MEKK2 PB1 domain; bead flow cytometry, Alexa488-MEK5 binding to MEKK2 WT; actives lie on both sides; Q9Y2U5; AID 1531; actives 1.1% (n = 290,000); binding response (% of control), % at 10 µM; in the data active = binding response below about 67% or above about 130%
MEKK2mut PB1 HTS – signal of MEK5 binding to mutant human MEKK2 PB1 domain | percent response, % at 10 µM | bead flow cytometry, Alexa488-MEK5 binding to MEKK2 mutant | AID 1530 | actives 0.35% (n = 290,000); in the data active = percent response above about 24%, passing the limit was not always enough
GRK2 aptamer HTS – inhibitors of human GRK2 displacing RNA aptamer; bead flow cytometry, FAM-aptamer displacement from GRK2; inhibition of aptamer binding, % at 10 µM; actives 0.59% (n = 330,000); AID 488847;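 active = inhibition of aptamer binding above 40%, roughly 3 SD of noise, on plates passing a quality check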;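 also: median bead fluorescence of bound FAM aptamer so fluorescent compounds give negative values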
Target sequence (P25098 whole entry, looked up): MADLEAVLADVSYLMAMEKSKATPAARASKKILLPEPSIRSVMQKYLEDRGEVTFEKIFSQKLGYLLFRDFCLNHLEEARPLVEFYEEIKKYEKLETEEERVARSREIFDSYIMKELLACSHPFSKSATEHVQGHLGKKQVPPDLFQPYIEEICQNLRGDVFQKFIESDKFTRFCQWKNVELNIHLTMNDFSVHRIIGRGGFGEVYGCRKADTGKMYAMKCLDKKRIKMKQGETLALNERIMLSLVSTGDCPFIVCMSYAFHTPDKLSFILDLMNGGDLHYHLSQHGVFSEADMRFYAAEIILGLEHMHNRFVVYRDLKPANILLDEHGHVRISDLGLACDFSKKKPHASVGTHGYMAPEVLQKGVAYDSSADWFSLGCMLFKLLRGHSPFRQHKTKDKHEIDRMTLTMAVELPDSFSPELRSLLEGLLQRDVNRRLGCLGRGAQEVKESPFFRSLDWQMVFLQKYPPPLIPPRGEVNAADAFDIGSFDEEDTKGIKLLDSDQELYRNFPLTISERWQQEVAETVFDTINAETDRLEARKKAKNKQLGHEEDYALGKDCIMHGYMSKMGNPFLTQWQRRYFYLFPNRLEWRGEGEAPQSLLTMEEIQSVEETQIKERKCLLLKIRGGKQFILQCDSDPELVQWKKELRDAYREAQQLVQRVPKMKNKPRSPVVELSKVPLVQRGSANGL
MEKK3 PB1 HTS – MEKK3-MEK5 PB1 interaction, increase or decrease; bead-based flow cytometry, Alexa488-MEK5 binding to MEKK3; actives lie on both sides; 0 = blocked by unlabeled MEK5, 100 = vehicle; binding response (% of control), % at 10 µM; actives 1.4% (n = 290,000); AID 1529;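 active = binding response more than 3 SD above or below the average of its plate-row segment, actives on both sides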;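 also: Alexa488 bead fluorescence after subtracting the streptavidin-only scavenger bead signal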
MEKK2wt confirm – raises or lowers MEK5 binding to wildtype human MEKK2, retest. shares compounds with MEKK3 PB1 HTS. bead flow cytometry, Alexa488-MEK5 binding to MEKK2 WT; actives lie on both sides. binding response (% of control), % at 10 µM. actives 2.4% (n = 5,900). AID 1892; in the data active = binding response below about 16% or above about 210%; inactive = in between
MEKK2mut-MEK5 – signal of MEK5 binding to mutant human MEKK2, retest; bead flow cytometry, Alexa488-MEK5 binding to MEKK2 mutant; actives 2% (n = 5,900); shares compounds with MEKK3 PB1 HTS; percent response, % at 10 µM; AID 1893; in the data active = percent response mostly above about 71%, no sharp cut-off; inactive = mostly below about 38%;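 also: higher means compound restores mutant binding toward wildtype level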
MEKK3-MEK5 inh – confirmation of inhibitors of MEK5 binding to human MEKK3. binding response (% of control), % at 10 µM. bead flow cytometry, Alexa488-MEK5 binding to MEKK3; hits give low values. shares compounds with MEKK3 PB1 HTS. AID 1894. actives 1.8% (n = 5,900);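 active = binding response below 72% of control, or above a set upper limit, though filed actives all read lower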;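 also: 100% = DMSO only wells and 0% = binding blocked by excess unlabeled MEK5; lower values mean stronger disruption of MEK5 binding to MEKK3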
An asterisk follows results filed as active; . = not tested or not shown; [ ] = dose if it differs, or a comment. Hits are enriched below; roughly 2.5% of the tested compounds scored in any of these assays.

SMILES | MEKK2wt PB1 HTS | MEKK2mut PB1 HTS | GRK2 aptamer HTS | MEKK3 PB1 HTS | MEKK2wt confirm | MEKK2mut-MEK5 | MEKK3-MEK5 inh
O=c1ccc2[n+]([O-])c3ccc(O)cc3oc-2c1 | 50.0*[inhibitor] | -9.0 | . | 92.0 | 85.0 | -7.0 | 89.0
CCCN(CC(=O)Nc1ccc(C(N)=O)cc1)CC(=O)Nc1ccc(Cl)cc1Cl | 106.0 | 1.0 | 1.0 | 134.0* | 101.0 | -3.0 | 101.0
CC/C(=C\c1oc2cc3ccccc3cc2[n+]1CC)Nc1ccccc1 | 389.0* | 464.0* | 0.0 | 135.0* | 92.0 | -88.0*[inhibitor] | 81.0
CCCN(Cc1ccc(C)cc1)C(=O)c1ccc(CNS(=O)(=O)c2ccc(C(C)=O)cc2)cc1 | . | . | 0.0 | . | . | . | .
CCC(=O)NCCc1nc2cc(NC(=O)c3ccccc3Cl)ccc2n1C | 106.0 | 1.0 | 0.0 | 102.0 | . | . | .
COC(=O)N/N=C/c1c(C)c(C(=O)c2ccc(F)cc2)n2ccccc12 | 101.0 | 0.0 | 0.0 | 114.0 | . | . | .
O=C(O)C1C2C=CC(O2)C1C(=O)NCCC1=CCCCC1 (stereo not drawn) | 1.0*[inhibitor] | -18.0 | 4.0 | 1.0*[inhibitor] | 107.0 | -1.0 | 103.0
Cc1oc(-c2ccc(Cl)cc2)nc1CN1CCC(C(=O)NCc2cccs2)CC1 | 126.0 | 6.0 | 0.0 | 116.0 | . | . | .
Cc1cc(N/N=C/c2ccc(N(C)C)cc2)nc(NCc2ccccc2)n1 | 229.0* | 75.0* | 1.0 | 103.0 | 247.0* | 89.0* | 117.0
O=C(NN1C(=O)C2C3C=CC(C3)C2C1=O)c1ccncc1 (stereo not drawn) | 129.0 | 25.0 | 0.0 | 103.0 | . | . | .
COc1ccc(NC(=O)COc2ccccc2Cc2ccccc2)cc1S(N)(=O)=O | 104.0 | 1.0 | 0.0 | 101.0 | . | . | .
CC(=O)c1ccc(OCCCC(=O)Nc2cccc(S(=O)(=O)N3CCOCC3)c2)cc1 | . | . | 0.0 | . | . | . | .
CCCCNC(=S)Nc1ccc(-c2nc3ccc(C)cc3s2)cc1 | 105.0 | 0.0 | 0.0 | 134.0* | 105.0 | 3.0 | 107.0
COc1ccc(C2CC(c3ccccc3)=NN2c2ccc(/C=N/NC(=O)c3ccncc3)cc2)cc1 (stereo not drawn) | 93.0 | 4.0 | 4.0 | 101.0 | . | . | .
Cc1ccc(C(=O)NN2C(=O)C3C4c5ccccc5C(c5ccccc54)C3C2=O)cc1 (stereo not drawn) | 104.0 | 3.0 | 0.0 | 129.0* | 100.0 | 5.0 | 103.0
O=C(c1ccc([N+](=O)[O-])s1)N1CCN(c2ccccn2)CC1 | 98.0 | -4.0 | 0.0 | 100.0 | . | . | .
Cc1ccc2oc(=O)n(CCCOc3ccccc3)c2c1 | 121.0 | 4.0 | 0.0 | 125.0* | 102.0 | 9.0 | 102.0
CCCCCCNC(=O)N[C@@H](C(=O)NCCC[C@H]1CN2C(=NC[C@@H]2Cc2ccccc2)N1CCc1cccc(OC)c1)C(C)C | 201.0* | 46.0* | 0.0 | 109.0 | 169.0 | 49.0 | 104.0
Clc1ccccc1OCCN1CCC(Cc2ccccc2)CC1 | 121.0 | 5.0 | 0.0 | 100.0 | . | . | .
Cc1ccc2cc(CN(CCN3CCOCC3)Cc3nnnn3Cc3ccco3)c(=O)[nH]c2c1C | 2.0*[inhibitor] | -69.0 | . | 2.0*[inhibitor] | 106.0 | 5.0 | 103.0
CCOC(=O)c1cnc2cc(C)nn2c1-c1ccccc1 | 101.0 | 0.0 | 3.0 | 101.0 | . | . | .
CCN1CCN(c2ccc(S(=O)(=O)N3CCCCC3)cc2NC(=O)COc2cc(C)ccc2Cl)CC1 | . | . | 2.0 | . | . | . | .
CC1=C/C(=N\NC(=S)NCc2ccccc2)CC1 | 100.0 | -3.0 | 1.0 | 98.0 | . | . | .
Cc1cccc(CN2CCN(C(c3ccccc3)c3ccc(Cl)cc3)CC2)c1 (stereo not drawn) | 155.0* | 13.0 | 4.0 | 106.0 | 150.0 | 23.0 | 103.0
Cc1csc(NC(=O)c2sc3nc(-c4cccs4)ccc3c2N)n1 | 66.0*[inhibitor] | -9.0 | 3.0 | 90.0 | 87.0 | 5.0 | 100.0
CN(C)Cc1c(O)ccc2ccccc12 | 103.0 | 3.0 | 1.0 | 101.0 | . | . | .
N#Cc1c2nc3ccccc3nc2n2cc(NC(=O)c3ccc(F)cc3)ccc12 | -1.0*[inhibitor] | -5.0 | . | 56.0*[inhibitor] | 94.0 | 8.0 | 88.0
